Laboratory results: PubChem BioAssay AID743343 (Broad Institute, 2014)
Potency and affinity values are given separately. Active and inactive are the calls of the source. How the calls were made is not given here.

System: Drosophila melanogaster bursicon receptor LGR2 (rickets)
Experiment: blockers of bursicon-stimulated LGR2 cAMP reporter – cell-based, HEK293, CRE-luciferase reporter, cherry pick, set 2, dose response (AID 743343)
Conditions: bursicon-induced cAMP antagonist; series mostly up to 35 µM

outcome, inactive:
CC(C)CCNC(=O)C(c1ccc(O)cc1)N(Cc1cccs1)C(=O)C1COc2ccccc2O1 (stereo not drawn)
Cc1ccc(S(=O)(=O)N(C)C[C@H]2Oc3cc(Br)ccc3S(=O)(=O)N([C@H](C)CO)C[C@H]2C)cc1
O=C(c1ccc(F)cc1)N1CC(=O)N2[C@@H](CO)[C@@H](c3ccc(C#CC4CCCC4)cc3)[C@@H]2C1
COc1ccc2[nH]c3c(c2c1)CCN1C(=O)N([C@@H](C)C(=O)NCc2ccc(C)cc2)C(=O)[C@]31C
C[C@@H]1CN([C@H](C)CO)C(=O)c2c(c3ccccc3n2C)-c2ccccc2CO[C@H]1CN(C)S(=O)(=O)c1cn(C)cn1
Cc1ccnc(N2C(=O)c3ccccc3C2Nc2ccc3c(c2)OCCO3)c1 (stereo not drawn)
COc1ccccc1CCn1cnc(-c2ccccc2OC)c1C(C)C
O=C(Nc1cc(S(=O)(=O)Nc2ccccc2Cl)ccc1O)c1ccc(F)cc1F
CCOC(=O)Nc1ccc(N2CCOCC2)c(S(=O)(=O)Nc2ccc(Cl)cc2)c1
CCc1nnc(NC(=O)CSc2nnc3ncccn23)s1
C[C@H](CO)N1C[C@H](C)[C@@H](CN(C)C(=O)Nc2ccc3c(c2)OCO3)Oc2c(cccc2N(C)C)C1=O
O=C(CSc1ncnc2[nH]ncc12)Nc1nc(-c2ccc(F)c(F)c2)cs1
CCOC(=O)C(C)N1c2cccc3cccc(c23)S1(=O)=O (stereo not drawn)
COc1ccc(-c2nc(N)n(C(=O)c3cccs3)n2)cc1
CC[C@H](CO)Oc1cc(NCc2ccc(Cl)c(Cl)c2)c2ncn(C(C)C)c2c1
CC1(c2ccccc2Cl)NC(=O)N(CC(=O)N2CCc3ccccc32)C1=O (stereo not drawn)
CCOc1cccc2sc(Nc3nc4ccc(NC(C)=O)cc4s3)nc12
O=S(=O)(Nc1ccc(O)c2ccccc12)c1ccc(OC(F)(F)F)cc1
Cc1ccc(S(=O)(=O)N2CCCc3nc(-c4ccc(F)cc4)ccc32)cc1
CC(=O)c1c(C)[nH]c(C(=O)CN2C(=O)NC(C)(c3ccc(C)cc3)C2=O)c1C (stereo not drawn)
COCC(=O)N[C@@H]1CC[C@@H](CC(=O)NCc2ccccc2OC)O[C@@H]1CO
C[C@H](CO)N1C[C@H](C)[C@@H](CN(C)CC2CCOCC2)Oc2ncc(Br)cc2C1=O
COCC#Cc1ccc2c(c1)O[C@H](CN(C)S(=O)(=O)c1cccc(F)c1)[C@@H](C)CN([C@H](C)CO)S2(=O)=O
O=C(C[C@H]1CC[C@H](NS(=O)(=O)c2cccc(F)c2)[C@@H](CO)O1)N1CCCCC1
Cc1ccc(NC(=O)c2ncn(CC(=O)N3CCN(c4ccccn4)CC3)n2)cc1C
COc1cc(NC2CCCCC2O)c2nc(-c3ccc(Cl)cc3)ccc2c1 (stereo not drawn)
COc1cccc(-c2ccc(C3[C@@H]4CN(C(=O)C5CC5)C[C@H]3N4)cc2)c1 (stereo partly drawn)
O=C(c1ccc(CSc2nc3ccncc3[nH]2)cc1)N1CCN(c2cccc(Cl)c2)CC1
COc1cccc(C(=O)Nc2ccc3c(c2)OC[C@@H](C)N(CC2CC2)C[C@H](C)[C@H](OC)CN(C)C3=O)c1
OC[C@H]1[C@@H](c2ccc(-c3ccc(F)cc3)cc2)[C@@H]2CN(Cc3ccccn3)CCCCN12
CO[C@@H]1CN(C)C(=O)c2ccc(NC(=O)C3CC3)cc2OC[C@@H](C)NC[C@@H]1C
CC(C)N(C(=O)Nc1ccc2nsnc2c1)C(C)C
O=c1cc(-c2c(F)c(F)c(F)c(F)c2F)oc2ccccc12
CCc1nnc2cccc(Cl)n12
CCN(C(=O)COC(=O)C12CC3CC(CC(O)(C3)C1)C2)c1c(N)n(Cc2ccccc2)c(=O)[nH]c1=O
O=[N+]([O-])c1cc(S(=O)(=O)N2CCCCCC2)ccc1Cl
CC(C)(C)c1nc2ccc(Cl)cn2c1CC1CCCCC1
COc1ccc2cc(C#N)c(Nc3cccc(F)c3)nc2c1
